Results published in PubChem BioAssay (NCI).
This is part of a sample that, as a whole, favours compounds with a hit. Of some 83,000 tested, about 20% had one in any assay.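 For each line, cells grew in 96-well plates with the test compound present at a single concentration for 48 hours.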 The source made the active and inactive calls. The calls were made as follows: active = growth percent below 10; inactive = the rest.

The compounds below were run on BT-549 breast (assay: NCI-60 one-dose screen, 48 h (100 = growth as untreated, 0 = no growth, -100 = all killed)). Details: 10 µM unless noted.
For `CCOC(=O)/C(C#N)=C\c1c[nH]c2ccccc12`, the growth was 129% (inactive). In the case of `CC(=O)N(C)N=Nc1ccc(C)cc1`, the growth was 90.1% (inactive). `COc1cc(C(=O)N2CCN(c3ccccc3)CC2)c2ccccc2n1` was tested, and the growth was 12.7% (inactive). In the case of `CCCCCCCCCCCCSC1=C(Cl)C(=O)C(OC)=C(OC)C1=O`, the growth was 58.3% (inactive). For `Cc1ccc(N2C(=O)c3cccc4c(N)c(S(=O)(=O)O)cc(c34)C2=O)cc1`, the growth was 131% (inactive). In the case of `S=C=Nc1ccc2ccccc2c1`, the growth was 96.2% (inactive). `O=C1C=C(c2ccccc2)C(O)(c2ccccc2)C1` (stereo unspecified) was tested, and the growth was 94.8% (inactive). `Cc1cccc(C)c1NC(=S)/N=C\c1c(O)[nH]c(=O)[nH]c1=O` was tested, and the growth was 93.9% (inactive). With `NNC(=O)N/N=C1\C(=O)N(c2nccs2)C(=O)C(=O)C1c1nc2ccccc2s1` (stereo unspecified) the growth was 99.1% (inactive). For `O=S(Cc1ccccc1)/C(=C/NC(=S)Nc1cc(Cl)ccc1Cl)c1ccccc1` (stereo unspecified), the growth was 96.5% (inactive). `CCNC(=O)OCCc1c2ccccc2nc2ccccc12` was tested, and the growth was 111% (inactive). In the case of `CCCCn1cnc2c(=O)[nH]cnc21`, the growth was 105% (inactive). `Cc1cc(CC(=O)NCCO)n(CCO)c(=O)c1` was tested, and the growth was 111% (inactive). For `CCCCCCCCCCC(=O)CCCCCCCCCC`, the growth was 95.3% (inactive). For `NC(=S)N/N=C/c1ccc(OC(=O)COc2ccccc2)cn1`, the growth was 40.9% (inactive). In the case of `c1ccc(Nc2ccccn2)nc1`, the growth was 108% (inactive). With `C[n+]1c(/C=C\C=C\N2CCCCC2)sc2ccccc21` the growth was 1.35% (active). With `CCC(=O)C1C(=O)c2ccccc2C1=O` the growth was 103% (inactive). For `Oc1cc(O)c2c(c1)O[C@H](c1ccc(O)c(O)c1)[C@@H](O)C2`, the growth was 100% (inactive). `C(=C\c1ccncc1)/c1ccncc1` was tested, and the growth was 91.2% (inactive). `NC(CCl)=NCC12CC3CC(CC(C3)C1)C2` was tested, and the growth was 1.18% (active). For `N#C/C(=C\c1ccc(C#N)cc1)C(=O)c1ccccc1`, the growth was 112% (inactive). For `CN1CCCN(C(c2ccccc2)c2ccc(Cl)cc2)CC1` (stereo unspecified), the growth was 94.5% (inactive).

The compounds below were run on MDA-MB-435 melanoma in the same assay as above. Details: 10 µM unless noted.
For `CCOC(=O)/C(C#N)=C\c1c[nH]c2ccccc12`, the growth was 113% (inactive). With `CC(=O)N(C)N=Nc1ccc(C)cc1` the growth was 103% (inactive). In the case of `COc1cc(C(=O)N2CCN(c3ccccc3)CC2)c2ccccc2n1`, the growth was -24.2% (active). For `CCOC(=O)c1ccc(NC(=O)Nc2nccs2)cc1`, the growth was 5.34% (active). For `O=c1n(CC2CO2)c(=O)n(CC2CO2)n1CC1CO1` (stereo unspecified), the growth was 90.4% (inactive). With `CCCCCCCCCCCCSC1=C(Cl)C(=O)C(OC)=C(OC)C1=O` the growth was 25.9% (inactive). In the case of `Cc1ccc(N2C(=O)c3cccc4c(N)c(S(=O)(=O)O)cc(c34)C2=O)cc1`, the growth was 115% (inactive). In the case of `S=C=Nc1ccc2ccccc2c1`, the growth was 101% (inactive). `Oc1cccnc1CN1CCCC1` was tested, and the growth was 107% (inactive). `O=C1C=C(c2ccccc2)C(O)(c2ccccc2)C1` (stereo unspecified) was tested, and the growth was 97.4% (inactive). For `Cc1cc(C)cc(OCC(=O)O)c1`, the growth was 104% (inactive). With `Cc1cccc(C)c1NC(=S)/N=C\c1c(O)[nH]c(=O)[nH]c1=O` the growth was 107% (inactive). With `NNC(=O)N/N=C1\C(=O)N(c2nccs2)C(=O)C(=O)C1c1nc2ccccc2s1` (stereo unspecified) the growth was 109% (inactive). With `O=[N+]([O-])c1c(O)c(CNCCCO)cc(CNCCCO)c1O` the growth was 111% (inactive). `O=C1Nc2ccccc2/C1=C\c1ccccc1O` was tested, and the growth was 82.4% (inactive). With `CN(C)c1ccc2c(N(C)C)cc(N(C)C)nc2c1` the growth was 80.2% (inactive). For `Cc1cccc(-[n+]2noc(N)n2)c1`, the growth was 83.7% (inactive). For `O=S(Cc1ccccc1)/C(=C/NC(=S)Nc1cc(Cl)ccc1Cl)c1ccccc1` (stereo unspecified), the growth was 108% (inactive). `CCNC(=O)OCCc1c2ccccc2nc2ccccc12` was tested, and the growth was 118% (inactive). In the case of `CCCCn1cnc2c(=O)[nH]cnc21`, the growth was 100% (inactive). With `Cc1cc(CC(=O)NCCO)n(CCO)c(=O)c1` the growth was 107% (inactive). With `CCCCCCCCCCC(=O)CCCCCCCCCC` the growth was 106% (inactive). With `NC(=S)c1c(N)n(C2OC(CO)C(O)C2O)c2ncnc(N)c12` (stereo unspecified) the growth was -46.6% (active). `NC(=S)N/N=C/c1ccc(OC(=O)COc2ccccc2)cn1` was tested, and the growth was 60.2% (inactive). In the case of `CCOC(=O)CNC(=O)Sc1ccc(C(C)(C)C)cc1`, the growth was 88.3% (inactive). `c1ccc(Nc2ccccn2)nc1` was tested, and the growth was 104% (inactive). `C[n+]1c(/C=C\C=C\N2CCCCC2)sc2ccccc21` was tested, and the growth was -1.72% (active). In the case of `CCC(=O)C1C(=O)c2ccccc2C1=O`, the growth was 104% (inactive).
